Reference: PubChem BioAssay AID1159580 (chemical genetic matrix, 2015)
Values joined by “and” are separate entries in the source; they are usually repeats but may differ in a detail not shown here. Equal entries are not always repeated. About 2,000 (36%) of roughly 5,500 compounds were called active. Another 18% or so got no clear call; they are omitted. Rule as the data show it: active = normalized growth mostly below about 0.91 (no sharp cut-off); inconclusive = no clear call, values can overlap the other calls; inactive = mostly above about 0.92. The list shows a part of the results.

Experiment: chemical genetic growth profiling, strain panel (AID 1159580);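 also: tested at 20 µM; growth read once vehicle control cultures reached saturation at 30 °C; 1 = growth at the plate median or of vehicle wells; lower values mean less growth of the strain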
Details: growth OD

Measured: normalized growth

COc1ccccc1N1CCN(CCCNc2cc(=O)n(C)c(=O)n2C)CC1
inactive: S. cerevisiae deletion strains, locus YJR043C, strain POL32, active compounds read low 1.01 | S. cerevisiae deletion strains, locus YJR075W, strain HOC1, active compounds read low 0.991 | S. cerevisiae deletion strains, locus YKL009W, strain mrt4, active compounds read low 0.976 | S. cerevisiae deletion strains, locus YKL068W, active compounds read low 0.978 | S. cerevisiae deletion strains, locus YKL085W, strain MDH1 (second series), active compounds read low 0.985 | S. cerevisiae deletion strains, locus YKL085W, strain MDH1, active compounds read low 0.985 | S. cerevisiae deletion strains, locus YKL160W, strain elf1, active compounds read low 0.995 | S. cerevisiae deletion strains, locus YKL190W, strain CNB1, active compounds read low 0.986 | S. cerevisiae deletion strains, locus YKR001C, strain vps1, active compounds read low 0.982 | S. cerevisiae deletion strains, locus YKR026C, strain gcn3, active compounds read low 1.02 | S. cerevisiae deletion strains, locus YKR091W, strain srl3, active compounds read low 1.01 | S. cerevisiae deletion strains, locus YLL001W, strain dnm1, active compounds read low 1.02 | S. cerevisiae deletion strains, locus YLL026W, active compounds read low 1.01 | S. cerevisiae deletion strains, locus YLL041C, strain sdh2, active compounds read low 1.01 | S. cerevisiae deletion strains, locus YLR027C, strain aat2, active compounds read low 1.01 | S. cerevisiae deletion strains, locus YLR039C, strain RIC1, active compounds read low 0.937 | S. cerevisiae deletion strains, locus YLR058C, strain SHM2, active compounds read low 0.974 | S. cerevisiae deletion strains, locus YLR102C, strain apc9, active compounds read low 0.988 | S. cerevisiae deletion strains, locus YLR221C, strain rsa3, active compounds read low 1.01 | S. cerevisiae deletion strains, locus YLR258W, strain gsy2, active compounds read low 1.02 | S. cerevisiae deletion strains, locus YLR262C, strain YPT6 (second series), active compounds read low 1.03 | S. cerevisiae deletion strains, locus YLR262C, strain YPT6, active compounds read low 0.857 | S. cerevisiae deletion strains, locus YLR268W, strain sec22, active compounds read low 0.982 | S. cerevisiae deletion strains, locus YLR320W, strain mms22, active compounds read low 1.02 | S. cerevisiae deletion strains, locus YLR330W, strain CHS5, active compounds read low 0.982 | S. cerevisiae deletion strains, locus YLR342W, strain FKS1 (second series), active compounds read low 1.03 | S. cerevisiae deletion strains, locus YLR342W, strain FKS1, active compounds read low 1.01 | S. cerevisiae deletion strains, locus YLR357W, strain rsc2, active compounds read low 1.03 | S. cerevisiae deletion strains, locus YLR370C, strain arc18, active compounds read low 1.03 | S. cerevisiae deletion strains, locus YLR371W, strain rom2, active compounds read low 1 | S. cerevisiae deletion strains, locus YLR384C, strain iki3, active compounds read low 1.02 | S. cerevisiae deletion strains, locus YLR418C, strain cdc73, active compounds read low 0.97 | S. cerevisiae deletion strains, locus YML016C, strain PPZ1, active compounds read low 0.983 | S. cerevisiae deletion strains, locus YML032C, strain rad52, active compounds read low 1.01 | S. cerevisiae deletion strains, locus YML120C, strain ndi1, active compounds read low 1 | S. cerevisiae deletion strains, locus YML124C, strain tub3, active compounds read low 0.997 | S. cerevisiae deletion strains, locus YMR058W, strain fet3, active compounds read low 1.01 | S. cerevisiae deletion strains, locus YMR078C, strain ctf18, active compounds read low 0.981 | S. cerevisiae deletion strains, locus YMR125W, strain sto1, active compounds read low 1.01 | S. cerevisiae deletion strains, locus YMR129W, active compounds read low 1.02 | S. cerevisiae deletion strains, locus YMR205C, strain PFK2, active compounds read low 1.01 | S. cerevisiae deletion strains, locus YMR223W, strain ubp8, active compounds read low 1 | S. cerevisiae deletion strains, locus YMR231W, strain pep5, active compounds read low 1.02 | S. cerevisiae deletion strains, locus YMR263W, strain SAP30, active compounds read low 0.975 | S. cerevisiae deletion strains, locus YMR307W, strain GAS1, active compounds read low 0.969 and 1.01 | S. cerevisiae deletion strains, locus YNL067W, strain RPL9B, active compounds read low 0.977 | S. cerevisiae deletion strains, locus YNL071W, strain lat1, active compounds read low 1.02 | S. cerevisiae deletion strains, locus YNL128W, strain TEP1, active compounds read low 0.983 and 1.01 | S. cerevisiae deletion strains, locus YNL153C, strain GIM3, active compounds read low 0.977 | S. cerevisiae deletion strains, locus YNL175C, strain NOP13, active compounds read low 1 | S. cerevisiae deletion strains, locus YNL197C, strain WHI3, active compounds read low 1 | S. cerevisiae deletion strains, locus YNL209W, strain ssb2, active compounds read low 1.01 | S. cerevisiae deletion strains, locus YNL224C, strain SQS1, active compounds read low 1 | S. cerevisiae deletion strains, locus YNL233W, strain BNI4, active compounds read low 0.986 | S. cerevisiae deletion strains, locus YNL248C, strain rpa49, active compounds read low 1 | S. cerevisiae deletion strains, locus YNL250W, strain rad50, active compounds read low 0.983 | S. cerevisiae deletion strains, locus YNL271C, strain bni1, active compounds read low 0.992 | S. cerevisiae deletion strains, locus YNL298W, strain CLA4, active compounds read low 0.982 | S. cerevisiae deletion strains, locus YNL307C, strain MCK1, active compounds read low 1.01 | S. cerevisiae deletion strains, locus YNL322C, strain KRE1 (second series), active compounds read low 1.01 | S. cerevisiae deletion strains, locus YNL322C, strain KRE1, active compounds read low 0.977 and 1.02 | S. cerevisiae deletion strains, locus YNR049C, strain mso1, active compounds read low 1.02 | S. cerevisiae deletion strains, locus YNR052C, strain pop2, active compounds read low 0.997 | S. cerevisiae deletion strains, locus YOL006C, strain TOP1, active compounds read low 0.959 | S. cerevisiae deletion strains, locus YOL012C, strain htz1 0.738 | S. cerevisiae deletion strains, locus YOL147C, strain pex11, active compounds read low 0.992 | S. cerevisiae deletion strains, locus YOR001W, strain rrp6, active compounds read low 1.02 | S. cerevisiae deletion strains, locus YOR061W, strain CKA2, active compounds read low 0.963 | S. cerevisiae deletion strains, locus YOR069W, strain VPS5, active compounds read low 0.995 | S. cerevisiae deletion strains, locus YOR070C, strain gyp1, active compounds read low 1.01 | S. cerevisiae deletion strains, locus YOR080W, strain dia2, active compounds read low 1.01 | S. cerevisiae deletion strains, locus YOR083W, strain WHI5 (second series), active compounds read low 0.992 | S. cerevisiae deletion strains, locus YOR083W, strain WHI5, active compounds read low 0.989 | S. cerevisiae deletion strains, locus YOR106W, strain vam3, active compounds read low 1.01 | S. cerevisiae deletion strains, locus YOR136W, strain idh2, active compounds read low 0.997 | S. cerevisiae deletion strains, locus YOR144C, strain elg1, active compounds read low 0.996 | S. cerevisiae deletion strains, locus YOR184W, strain ser1, active compounds read low 1 | S. cerevisiae deletion strains, locus YOR265W, strain rbl2, active compounds read low 1.01 | S. cerevisiae deletion strains, locus YOR270C, strain vph1, active compounds read low 1.03 | S. cerevisiae deletion strains, locus YOR290C, strain snf2, active compounds read low 1 | S. cerevisiae deletion strains, locus YOR316C, strain cot1, active compounds read low 0.988 | S. cerevisiae deletion strains, locus YPL051W, strain arl3, active compounds read low 1.01 | S. cerevisiae deletion strains, locus YPL055C, strain LGE1, active compounds read low 0.965 | S. cerevisiae deletion strains, locus YPL078C, strain atp4, active compounds read low 1.03 | S. cerevisiae deletion strains, locus YPL106C, strain sse1, active compounds read low 1.01 | S. cerevisiae deletion strains, locus YPL240C, strain hsp82, active compounds read low 1.03 | S. cerevisiae deletion strains, locus YPL241C, strain CIN2, active compounds read low 1 and 0.997 | S. cerevisiae deletion strains, locus YPR119W, strain clb2, active compounds read low 0.999 | S. cerevisiae deletion strains, locus YPR141C, strain kar3, active compounds read low 0.967 | S. cerevisiae deletion strains, locus YPR163C, strain tif3, active compounds read low 1 | S. cerevisiae deletion strains, locus YPR167C, strain met16, active compounds read low 0.984 | S. cerevisiae deletion strains, strain wtn01, active compounds read low 0.991 | S. cerevisiae strains, strain wild type, active compounds read low 0.997
